In the library only some 1.1% were active in any assay of this set; here they are far more common.
FAK blocker: FAK (human) kinase inhibition. Q05397. biochemical FAK kinase activity assay. inhibition, %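 (tested at 7 µM)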. 97,000 compounds, 0.84% hits;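 note: 0% = DMSO and 100% = reference compound high control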
Mac1 fbg enh: CD11b/CD18-fibrinogen binding enhancement; activation, % at 10 µM; P05107+P11215; AID 1499; K562 CD11b/CD18 adhesion to fibrinogen, ATPlite luminescence; 93,000 compounds, 0.07% hits;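 active = 10 µM primary screen giving 50% or more activity, confirmed by 40% or more on retest at that dose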
Target sequence (P05107 whole entry, looked up, other chains not shown): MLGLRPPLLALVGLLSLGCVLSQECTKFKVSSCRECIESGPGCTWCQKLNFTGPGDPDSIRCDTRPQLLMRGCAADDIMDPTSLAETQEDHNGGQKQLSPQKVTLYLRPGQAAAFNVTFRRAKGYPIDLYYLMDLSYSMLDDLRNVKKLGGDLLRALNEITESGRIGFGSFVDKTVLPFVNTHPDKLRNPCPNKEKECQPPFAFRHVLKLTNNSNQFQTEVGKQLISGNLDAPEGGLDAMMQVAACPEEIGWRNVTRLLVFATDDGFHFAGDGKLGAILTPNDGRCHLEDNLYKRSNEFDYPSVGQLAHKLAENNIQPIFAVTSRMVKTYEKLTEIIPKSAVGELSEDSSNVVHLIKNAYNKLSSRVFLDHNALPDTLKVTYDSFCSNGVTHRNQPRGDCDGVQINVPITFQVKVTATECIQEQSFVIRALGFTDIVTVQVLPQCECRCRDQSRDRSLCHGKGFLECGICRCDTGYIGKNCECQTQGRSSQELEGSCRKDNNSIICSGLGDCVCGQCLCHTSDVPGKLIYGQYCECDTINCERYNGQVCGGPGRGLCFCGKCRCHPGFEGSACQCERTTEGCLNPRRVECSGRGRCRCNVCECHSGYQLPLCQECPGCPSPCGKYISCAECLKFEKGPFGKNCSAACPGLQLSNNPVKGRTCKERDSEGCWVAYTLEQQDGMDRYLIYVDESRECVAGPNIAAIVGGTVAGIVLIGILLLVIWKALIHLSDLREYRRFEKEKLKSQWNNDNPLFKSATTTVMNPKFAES
MMP13 inh: inhibitors of human MMP13 | P45452 | MMP-13 fTHP FRET cleavage, Mca fluorescence | inhibition, % at 4 µM | 65,000 compounds, 0.07% hits | AID 570;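 active = inhibition above the mean of compound-free control plate wells plus 3 SD, cut at about 14% in these data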;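 note: 0% = DMSO wells and 100% = wells with reference MMP-13 inhibitor after basal subtraction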
CD11b adhes inh: blocks human CD11b/CD18 adhesion to fibrinogen | P05107+P11215 | K562 CD11b/CD18 adhesion to fibrinogen, ATPlite luminescence; Mn2+ added to activate the integrin | 93,000 compounds, 0.54% hits | inhibition, % at 10 µM | AID 1497;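 active = primary inhibition of 50% or more at 10 µM, then 40% or more on retest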
FAK inh conf: FAK (human) inhibition confirmed. shares compounds with FAK blocker. 750 compounds, 28% hits. FAK kinase biochemical inhibition assay. inhibition, % at 7 µM
* marks the source's active call; other numbers are inactive results; x = no result given. Cut-off read from the data, not from the text of the source, unless noted: active = inhibition above about 19%; inactive = the rest.

SMILES | FAK blocker | Mac1 fbg enh | MMP13 inh | CD11b adhes inh | FAK inh conf
CCOC(=O)c1sc2c(c1C)C(c1cccs1)C1=C(CCCC1=O)N2 (stereo not drawn) | 24* | -5 | -458 | -4 | 19*
Cc1cc(-c2csc(NC(=O)c3ccc(=O)n(C)n3)n2)c(C)n1CC1CCCO1 (stereo not drawn) | 22* | 26 | 2 | -13 | 5
CCOC(=O)c1cnn(-c2ccccc2)c1-n1cccc1C(=O)C(=O)Nc1ccc(F)cc1 | -6 | 2 | x | 8 | x
CCOc1ccc2nc(NC3=NC(c4ccc(OC)cc4)CC(=O)N3)nc(C)c2c1 (stereo not drawn) | 36* | x | x | x | 25*
O=C1NC(=S)N/C1=C\c1cccc([N+](=O)[O-])c1 | 0 | -4 | x | -9 | x
O=C(CN1C(=O)NC2(CCc3ccccc32)C1=O)Nc1ccc(N2CCOCC2)cc1 (stereo not drawn) | 0 | 1 | x | -31 | x
COc1ccc(-c2oc3ncn(CCN4CCOCC4)c(=N)c3c2-c2ccc(OC)cc2)cc1 | 20* | 1 | -161 | 0 | 1
Cc1sccc1C1C(C#N)=C(N)SC(N)=C1C#N | 2 | -2 | -7 | 0 | x
COC(=O)c1ccccc1S(=O)(=O)Nc1ccc2cn[nH]c2c1 | 20* | 1 | -1 | -17 | 15
COc1ccc(-n2c(NC(=O)c3ccco3)c(C#N)c3nc4ccccc4nc32)cc1 | 21* | 12 | -61 | 7 | -4
Cc1cc(OC2CCCCC2)nc(-c2ccccc2O)n1 | 1 | -2 | -5 | -3 | x
COc1cccc(C(=O)Nc2c(C(N)=O)oc3ccccc23)c1 | 21* | 5 | 3 | -16 | 8
Oc1ccc2ccccc2c1C=Nc1ccc(N2CCOCC2)cc1 | 46* | 0 | x | -6 | 49*
CCOC(=O)C1=c2s/c(=C\c3cccnc3)c(=O)n2C(N)=C(C(=O)OC)C1c1cccnc1 (stereo not drawn) | 2 | 17 | x | 2 | x
O=C(O)C1CC=CCC1C(=O)NCc1ccc2c(c1)OCO2 (stereo not drawn) | 1 | x | x | x | x
O=C(COC(=O)CCc1nc2ccccc2s1)Nc1cccc(S(=O)(=O)N2CCOCC2)c1 | 1 | -1 | x | -14 | x
O=[N+]([O-])c1cc(/C=N\Nc2nccs2)ccc1O | 91* | 45 | x | -14 | 72*
CCOC(=O)COc1ccc(S(=O)(=O)NCc2cccnc2)cc1 | -1 | -1 | 6 | 4 | x
COc1cccc(NC(=O)c2ccc(-n3cccn3)nc2)c1 | 8 | x | x | x | x
Cc1nnc(NCc2ccncc2)c2ccccc12 | 23* | x | 2 | x | 7
O=P(O)(CN1CCCCC1)C1CCCCC1O (stereo not drawn) | x | x | -6 | x | x
O=C(CCC(=O)NNC(=S)Nc1ccccc1)NCc1ccccc1 | -1 | -2 | x | -15 | x
O=c1c2cccnc2[nH]c(=S)n1CCCN1CCN(c2ccc(F)cc2)CC1 | 2 | 4 | 3 | -38 | x
Cc1cc2nc(-c3ccc(SCC(=O)Nc4ccc5c(c4)OCCO5)nc3)[nH]c2cc1C | -12 | x | x | x | x
Nc1ncnc2oc(-c3ccco3)c(-c3ccco3)c12 | 54* | -1 | -3 | 3 | 32*
SMILES | FAK blocker | Mac1 fbg enh | MMP13 inh | CD11b adhes inh | FAK inh conf
O=C(N/N=C/c1ccncc1)c1cc2c(ccc3ccccc32)o1 | 52* | 1 | x | 3 | 17
Cc1ccc(Nc2nc3nonc3[nH]c2=O)cc1C | x | -11 | -1 | 100* | x
O=C1NC(=S)N/C1=C/c1ccc(-c2c(Br)cc([N+](=O)[O-])cc2Br)o1 | 36* | 68 | x | 49 | 11
Cc1cccn2c(=O)c(C=Nc3ccccc3)c(NCc3ccco3)nc12 | 24* | -3 | -8 | -5 | 4
Cc1nccc(-c2ccc(-n3cnc4ccccc43)cc2)n1 | -2 | -4 | x | -2 | x
c1ccc(CNc2ncnc3sc4c(c23)CCC4)nc1 | 20* | -3 | x | -12 | 3
Cc1ccc(S(=O)(=O)N[C@H](C(=O)N2CCC(C(=O)N3CCC[C@H]3C(=O)O)CC2)C(C)C)cc1 | -2 | -3 | 4 | 0 | x
Clc1ccc2[nH]c3c(NCC4CCCO4)ncnc3c2c1 (stereo not drawn) | 22* | -5 | -20 | 44 | 10
Cc1nc2c3c(-c4ccccc4)nc(N4CCOCC4)nc3nn2c(C)c1CCC(=O)O | x | x | -17 | x | x
c1ccc2c(c1)ncn2-c1ccc(-c2ccnc(-c3ccncc3)n2)cc1 | 29* | x | x | x | 10
CCOC(=O)/C(C#N)=C1/C=Nc2ccccc2N1 | -2 | -2 | 14* | 6 | x
CCN(CC)CC(=O)n1c2c(c3ccccc31)CCCC2 | x | 7 | -3 | 22 | x
c1ccc2c3c([nH]c2c1)-c1[nH]ncc1CC3 | 42* | 0 | 1 | -8 | 20*
O=C1c2ccccc2C(=O)N1CCCCN(C(=O)c1cccc([N+](=O)[O-])c1)c1ccc(Cl)cc1 | 2 | x | x | x | x
Cc1cccc(-n2[nH]c3c4c(ccc3c2=O)C(=O)c2ccccc2C4=O)c1 | x | 2 | x | 2 | x
Clc1ccc2[nH]c3c(c2c1)CCc1cn[nH]c1-3 | 20* | 4 | -2 | -4 | 7
COc1ccc(C2CC(c3cccs3)=NN2c2nc(-c3ccccc3)cs2)cc1OC (stereo not drawn) | -4 | 18 | x | -29 | x
COc1ccc(OCc2nc3c4cc(OC)c(OC)cc4nc(=S)n3[nH]2)cc1 | x | 4 | x | -12 | x
CSc1nc(NCC(C)C)c2c3c(sc2n1)CN(C)CC3 | 5 | -1 | x | -18 | x
COc1ccc(OCc2nn3c(-c4ccco4)nnc3s2)cc1 | 1 | 7 | 5 | 10 | x
CCn1c(SCC(=O)NNC(=O)c2ccccc2)nnc1-c1ccncc1 | 0 | -4 | x | -12 | x
Cc1ccc(SC/C(O)=C(\C#N)c2nc3ccccc3s2)cc1 | -4 | -10 | 3 | 101* | x
CCC1=NNc2cccc3c(OC)ccc1c23 | 82* | 65 | x | -14 | 26*
O=C1c2ccccc2C(Nc2cccc(C(F)(F)F)c2)N1Cc1ccco1 (stereo not drawn) | 20* | -3 | 3 | 40 | 7
COc1cccc(C2C(C#N)=C(N)Oc3cc(C)oc(=O)c32)c1OC (stereo not drawn) | x | 1 | 2 | -2 | x
SMILES | FAK blocker | Mac1 fbg enh | MMP13 inh | CD11b adhes inh | FAK inh conf
CCCS(=O)(=O)N1CCCC(C(=O)N2CCOCC2)C1 (stereo not drawn) | 2 | -2 | 1 | -6 | x
C=C(C)CN(CC)C(=O)COc1ccc(S(=O)(=O)Nc2ccc(OC)cc2)cc1 | 30* | 0 | x | 16 | 0
CCc1cc(=O)oc2cc(C)c(CN3CCCC3)c(O)c12 | 29* | 1 | 3 | -10 | 2
O=C1CC(O)(C(F)F)Oc2ccc3ccccc3c21 (stereo not drawn) | 3 | 0 | -81 | -5 | x
CN1CCN(CC(=O)n2c3c(c4ccccc42)CCCC3)CC1 | 20* | -2 | 1 | -6 | 2
COc1cc(C2CC(=O)c3cnc(N4CCN(Cc5ccccc5)CC4)nc3C2)cc(OC)c1OC (stereo not drawn) | 19* | 4 | -4 | 6 | 5
O=S(=O)(Nc1ccc(S(=O)(=O)N2CCCCCC2)cc1)c1cccs1 | 13 | -3 | x | -3 | x
COc1ccc(CCn2c(=S)[nH]c3cc(C(=O)NCc4ccco4)ccc3c2=O)cc1OC | 35* | 22 | 4 | 28 | 12
COc1ccc(-c2cc3nc4n(c(=O)c3s2)CCOC4)cc1 | x | x | -193 | x | x
CCOc1cc(CNCCSc2nnnn2C)cc(Br)c1OCc1ccccc1F | 0 | x | x | x | x

Screening data (PubChem BioAssay)
